Reference: PubChem BioAssay (NCI)
Values joined by “and” are separate entries in the source; they are usually repeats but may differ in a detail not shown here. Identical values can stand only once. Compounds without any hit were thinned out: in the full panel of roughly 83,000, 20% have a hit.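 Cells were grown in 96-well plates and exposed to the test compound at a single concentration for 48 hours; results are reported as percent growth, with values below 10 considered active.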 A number with no mark means an inactive call. Active and inactive are the calls of the source.

tested on: HS 578T breast; experiment: NCI-60 one-dose screen, 48 h (100 = growth as untreated, 0 = no growth, -100 = all killed); details: 100 µM

Compound | growth [%]
O=C(Nc1cccc(Br)c1)Oc1cccc2cccnc12 | 79.3
O=C(O)c1c(Cl)c(Cl)c(Cl)c(Cl)c1-c1c2cc(I)c(=O)c(I)c-2oc2c(I)c(O)c(I)cc12 | 27.5
CN(C)C(=O)c1ccc(SC(=S)NCc2ccccc2)cc1 | 45.7
COc1ccc(-c2cscc2N)cc1 | 88.2
O=C(Nc1c(Cl)cccc1Cl)Oc1cccc2cccnc12 | 46.6

tested on: NCI/ADR-RES ovarian; experiment: as above; details: 10 µM

Compound | growth
O=C(Nc1cccc(Br)c1)Oc1cccc2cccnc12 | 103%
O=C(O)c1c(Cl)c(Cl)c(Cl)c(Cl)c1-c1c2cc(I)c(=O)c(I)c-2oc2c(I)c(O)c(I)cc12 | 103% and 98% and 109%
CN(C)C(=O)c1ccc(SC(=S)NCc2ccccc2)cc1 | 111%
COc1ccc(-c2cscc2N)cc1 | 77.8%
O=C(Nc1c(Cl)cccc1Cl)Oc1cccc2cccnc12 | 13.5%

same assay, conditions: 10 µM unless noted

Compound | growth
CC(=O)ON=C1C=CC(=C(C#N)c2ccccc2)C=C1 | -10.8% (active)
O=C1C=CC(=O)N1C1c2ccccc2-c2ccccc21 | 100%
COC(=O)c1nc(=S)[nH]c(C(=O)OC)c1C(=O)c1ccc2ccccc2c1 | 106%
O=C(Nc1ccccc1)Oc1c(Cl)c(Cl)c(Cl)c(Cl)c1Cl | 103% and 96.6%
O=C1N[C@H]2[C@H](CS[C@H]2CCCCC(=O)N(CCP(c2ccccc2)c2ccccc2)CCP(c2ccccc2)c2ccccc2)N1 | 101%
CCCCCCCCCCCCCCNCc1ccccc1 | 79.6%
CC(C)(C)CC(C)(C)c1ccc(OCCSC(=N)N)cc1 | 71.7%
Cc1ccnc(NC(c2ccccc2)c2ccc3cccnc3c2O)c1 (configuration not stated) | 22.4%
CNC(=O)N/N=C/c1ccc([N+](=O)[O-])o1 | 108%
O=Nc1ccccc1N=O | 81.2%
O=C(/C=C\c1ccccc1)N1c2ccccc2CC1c1c[nH]c2ccccc12 (configuration not stated) | 73.6%
CN=C(N)N/N=C(\C)c1ccc2c(c1)Cc1cc(/C(C)=N/NC(N)=NC)ccc1-2 | 64.8%
COC(=O)Nc1nc2ccc(C(=O)c3ccccc3)cc2[nH]1 | -28.8% (active) and 4.68% (active) and -3.41% (active)
O=C(Nc1cccc(Br)c1)Oc1ccc(Cl)c2cccnc12 | 6.36% [100 µM] (active)
O=C(CC1(O)C(=O)Nc2c(Cl)ccc(Cl)c21)c1ccc(Cl)cc1Cl (configuration not stated) | 106%
C[N+](C)=c1ccc2nc3c(cc(NCCCNc4cc5oc6cc(=[N+](C)C)ccc-6nc5c5ccccc45)c4ccccc43)oc-2c1 | 6.53% (active)
COc1cc(NS(C)(=O)=O)ccc1Nc1c2ccccc2nc2ccccc12 | 70.2% [2.5 µM]
NC(=O)/C=C/C(=O)c1c(Cl)cccc1Cl | -59.4% (active)
C[n+]1c(/C=C/c2ccc([N+](=O)[O-])cc2)ccc2ccccc21 | 102%
NC(N)=N/N=C/c1ccc([N+](=O)[O-])o1 | 99.5%
S=C(NCCNC(=S)[S][Sn]([c]1ccccc1)([c]1ccccc1)[c]1ccccc1)[S][Sn]([c]1ccccc1)([c]1ccccc1)[c]1ccccc1 | -64.5% (active)
CCC(CCCN(CC)CCc1ccccc1)OC(=O)c1cc(OC)c(OC)c(OC)c1 (configuration not stated) | 83.3%
COc1ccccc1OC(=O)Oc1ccccc1OC | 114% and 95.8%
CCN(CC)CCOc1ccc(-c2nc3cc(Cl)ccc3s2)cc1 | -26.1% (active)
O=[N+]([O-])c1ccc(N=Nc2ccc(O)cc2O)cc1 | 52.6%
Cc1cc(N)c2ccccc2[n+]1CCCCCCCCCC[n+]1c(C)cc(N)c2ccccc21 | 66.2% and 64.1%
CN(C)C(=O)SC1=C(c2c(Cl)cccc2Cl)C(=O)c2ccccc21 | 99.1%

same assay, conditions: 100 µM

Compound | growth
O=C(Nc1cccc(Br)c1)Oc1cccc2cccnc12 | 4.89% (active)
O=C(O)c1c(Cl)c(Cl)c(Cl)c(Cl)c1-c1c2cc(I)c(=O)c(I)c-2oc2c(I)c(O)c(I)cc12 | 10.7%
CN(C)C(=O)c1ccc(SC(=S)NCc2ccccc2)cc1 | 2.6% (active)
COc1ccc(-c2cscc2N)cc1 | 78.1%
O=C(Nc1c(Cl)cccc1Cl)Oc1cccc2cccnc12 | 3.5% (active)
